Measurements: PubChem BioAssay AID463173 (ICCB-Longwood Screening Facility, Harvard Medical School, 2010)
Screen size: about 52,000 compounds; about 1,700 (3.3%) were called active. The entries come from a sample that favours actives as a whole. A number with no mark means an inactive call. No stated cut-off is given here; in the data, active means survival mostly below about 52% (no sharp cut-off); inactive means mostly above about 56%.

test system: Wild type; test: growth inhibition of S. aureus wild type versus tarO mutant, primary screen, teichoic acid synthesis inhibitors, RN4220, OD600 (AID 463173); conditions: S. aureus RN4220 wild type/DeltatarO growth, OD600, 18 h, active compounds read low, screened at 18.75 µg/mL (by protocol)

Structure (SMILES)	survival
COc1ccc(OC)c2sc(N3CCN(C(=O)C(C)(C)C)CC3)nc12	69%
CCOC(=O)C(C)Sc1nc(-c2ccccc2Cl)cc(-c2ccccc2)c1C#N (centres undefined)	79%
CCC1CN(C(=O)N2CCC(C(=O)NCCCc3ccccc3)CC2)c2cc(C)ccc2O1 (centres undefined)	79%
COc1ccc(CNC(=O)c2ccc3nc(CCc4ccccc4)oc3c2)cc1OC	71%
COc1ccccc1N1CCN(CCC(=O)Nc2cccc(F)c2)CC1	76%
CCOC(=O)c1cc(S(=O)(=O)Nc2cc(OC)ccc2OC)[nH]n1	123%
CC(=O)N1CCC2(CC1)OC(=O)C(C)=C2C(=O)Nc1cccc(Cl)c1C	82%
CCCn1c(CNC(=O)c2ccc(F)cc2)nc2ccccc21	69%
CC(C)(C)c1ccc(-c2nc(NC(=O)CSc3ncnc4sc5c(c34)CCCC5)ns2)cc1	73%
Cc1ccn2c(Nc3ccccc3C)c(-c3cccnc3)nc2c1	71%
CCOC(=O)c1cnc2ccc(OCC)cc2c1NCCN(C)C	103%
CCCn1c(COc2cccc(C)c2)nc2ccccc21	25% (active)
O=C(CSc1nnc(-c2ccncc2)n1-c1ccccc1)Nc1ccc(F)cc1	72%
CC(C)c1ccc2oc(-c3ccc(Cl)c(NC(=O)c4cccs4)c3)nc2c1	2% (active)
O=C(NCCc1ccccc1)c1cc(-c2cccc(Cl)c2)on1	87%
CCc1ccc(NC(=O)CN2CCN(C3CCCCC3)C(=O)C2=O)cc1	77%
CCOC(=O)c1ccc(N=C2NC(=O)/C(=C/c3ccc(N4CCOCC4)cc3)S2)cc1	107%
Cc1ccc2oc(=O)n(CCCOc3ccccc3Cl)c2c1	-10% (active)
CCOC(=O)C1CCN(c2ncnc3c2nnn3C)CC1	10% (active)
COc1ccccc1CNC(=O)c1cccn1-c1nnc(N2CCCC2)s1	81%
Cc1ccc(CNC(=O)c2cc3c(=O)oc4ccc(C)cc4c3s2)cc1	88%
Cc1cc(C)cc(OCc2ccc(C(=O)Nc3ccccc3F)o2)c1	72%
CCc1cccc(NC(=O)CSc2nncn3c2cc2sccc23)c1	73%
Nc1cc(=O)[nH]c2n[nH]c(=S)n12	111%
CCOc1cc(C(=O)N2CCC(c3ccncc3)CC2)cc(OCC)c1OCC	-1% (active)
CCc1ccccc1NC(=O)C(CC)Oc1ccccc1-c1nnc(-c2ccccc2)o1 (centres undefined)	0% (active)

Structure (SMILES)	survival
Cc1cc(C(=O)NCc2ccccc2)c2c(C)nn(-c3cccc(F)c3)c2n1	14% (active)
Nc1ccc2c(c1)ncn2CCO	115%
Cc1oc(-c2ccc(C(=O)NCCCOC(C)C)cc2)nc1CS(=O)(=O)c1ccccc1	-6% (active)
CC1Cc2cc(S(=O)(=O)N(C)c3ccc(Br)cc3)ccc2N1C(=O)C1CC1 (centres undefined)	106%
CCN(CC)C(=O)C1=C(C)Nc2nc3ccccc3n2C1c1ccc(Br)cc1 (centres undefined)	80%
O=C(Nc1c[nH]c2cc(Cl)ccc2c1=O)N1CCCCC1	85%
CCCCOc1ccccc1CC1C(=O)Nc2ccc(Br)cc21 (centres undefined)	3% (active)
COc1cc(NC(=O)Cc2c(C(=O)O)c(C)cn2C)cc(OC)c1	99%
COc1ccc(NC(=O)c2cc3c(-c4ccccc4F)nn(C)c3s2)c(OC)c1	38%
Cc1ccc(C(c2sc3nc(-c4ccco4)nn3c2O)N2CCC3(CC2)OCCO3)cc1 (centres undefined)	70%
COCCN(Cc1cc2ccc(C)c(C)c2nc1Cl)C(=O)N1CCOCC1	104%
CCOc1ccc(C(=O)NCCc2sc(-c3ccc(C)cc3)nc2C)cc1	-3% (active)
O=C(Nc1ccc(Br)c2cccnc12)c1cccc2ccccc12	35%
CC(=O)c1ccc(NC(=O)CC2Nc3cc(C)c(C)cc3NC2=O)cc1 (centres undefined)	78%
COc1cc(C(=O)Nc2ccc3nc(SCc4ccc(C)cc4)sc3c2)cc(OC)c1OC	113%
Cc1cccc(N2CCN(C(=O)c3cnn(-c4ccc(F)cc4F)c3C3CCN(C(=O)OC(C)(C)C)CC3)CC2)c1C	99%
CCOC(=O)c1cc(-c2ccc(C)cc2)nn1Cc1ccccc1	0% (active)
COc1ccc(Cl)cc1NC(=O)CN1C(=O)C(C)(C)c2cc(S(=O)(=O)N3CCCCC3)ccc21	81%
CC(C)(C)C(=O)NC1CCN(S(=O)(=O)c2ccccc2C(=O)O)CC1	105%
COc1ccc(C(=O)NCCN=C2NS(=O)(=O)c3ccccc32)cc1	108%
Fc1cccc(-c2cc3nc4c(c(NCCCN5CCOCC5)n3n2)CCCC4)c1	103%
Cc1ccc(/C=N/NC(=O)C2=NNC(=O)C2C)o1 (centres undefined)	107%
CCN(CC)/C(=N/OCc1ccc(Cl)cc1Cl)c1nonc1N	100%
Cc1ccc(NS(=O)(=O)c2ccc3[nH]c4c(c3c2)CCCCCC4)cc1Cl	71%
COc1ccc(-c2nc3ccccc3s2)cc1NC(=O)COc1cccc(C)c1	39%
O=C(CCC(=O)N1Cc2ccccc2Oc2ncccc21)Nc1ccc(Cl)cc1	10% (active)

Structure (SMILES)	survival
CC(C)Cn1c(N2CCN(C(=O)Nc3ccc(Cl)cc3)CC2)nc2ccccc21	99%
Cc1ccc(CN2c3ccccc3-c3nc(SCC(=O)NCCc4ccccc4)ncc3S2(=O)=O)cc1	14% (active)
COc1ccc(CCNC(=O)c2ccc3c(c2)ncn3-c2ccc(C(C)C)cc2)cc1OC	80%
CCN(C(=O)c1cc2c(s1)-c1c(C)cccc1OC2)c1ccccc1F	96%
COc1ccccc1OCCn1cc(C(=O)c2cccs2)c2ccccc21	102%
CSc1nc(Nc2ccc(C)cc2C)cc(-c2ccccc2)n1	50%
COc1ccccc1NC(=O)CCn1nc(-c2ccccc2OC)c2c(C)cc(C)nc21	111%
CC(C)S(=O)(=O)c1oc(-c2ccc(F)cc2)nc1S(=O)(=O)c1ccc(F)cc1	26%
CCOC(=O)C1CCCN(C(=O)c2cc3c(Cl)nc4ccccc4c3s2)C1 (centres undefined)	41%
O=C(NCC1CCN(Cc2cccc(Cl)c2)CC1)Nc1ccc(F)c(Cl)c1	14% (active)
O=S(=O)(Nc1ccc(-c2ccc(N3CCCCC3)nn2)cc1)c1ccc(OC(F)(F)F)cc1	72%
COc1cccc(-c2nnc(SCC(=O)N3CCc4ccccc43)o2)c1	69%
COc1cc(C(=O)Nc2ccc(OCc3cc(=O)n4cccc(C)c4n3)cc2)cc(OC)c1OC	133%
CCOc1ccc(CCNC(=O)c2cnc3c(-c4ccccc4)c(C)nn3c2C)cc1OCC	-3% (active)
COc1ccc(CNc2nc3c(-c4ccccc4)nnn3c3ccccc23)cc1	90%
COc1cccc(C(=O)N(Cc2ccco2)c2ccccn2)c1	103%
COc1ccccc1CNC(=O)CCC1N=C2c3ccccc3N=C(SCc3ccc(C)cc3)N2C1=O (centres undefined)	118%
Cc1ccc(NC(=O)Nc2cn(C)c(=O)c3ccccc23)c(Cl)c1	69%
Cc1cc(C)cc(Nc2cc(-c3ccccc3)nc(C)n2)c1	10% (active)
COc1ccc(Nc2oc(/C=C/c3ccccc3OC)nc2C#N)cc1	86%
CCc1cccc(C)c1NC(=O)CN1CCCN(Cc2ccc(C)cc2)S1(=O)=O	0% (active)
CCCCN(CCCC)c1ncnc2c1cnn2-c1cccc(C)c1	91%
CCOC(=O)c1c(NC(=O)c2ccc(OC)c(OC)c2)sc2c1CCCCC2	69%
CCOC(=O)N1CCN(C(=O)c2c(C)nn(-c3cccc(C)c3)c2-n2cccc2)CC1	-3% (active)
CCn1c(C(=O)Nc2ccccc2C(=O)OC)cc2sc(Cl)cc21	43%
COc1ccc(C2=NS(=O)(=O)N(C)C(C(=O)Nc3ccc(OC(F)(F)F)cc3)=C2)cc1	55%

Structure (SMILES)	survival
COC(=O)c1c(NC(=O)/C(C#N)=C/c2ccc(OC)cc2)sc2c1C(C(=O)OC)CC2 (centres undefined)	71%
Cc1ccccc1-c1nc(CS(=O)CC(=O)N2CCN(c3cc(Cl)ccc3C)CC2)c(C)o1 (centres undefined)	10% (active)
O=C(Nc1ccc(F)cc1)N1CCN(C(=O)c2nsc3ccccc23)CC1	14% (active)
O=C(NCC(c1ccco1)S(=O)(=O)c1cccs1)c1ccc(F)c(F)c1 (centres undefined)	78%
CC(C)(C)OC(=O)N1CCC(c2nnc(SCc3ccccc3)o2)CC1	83%
CCCCN(CCCNC(=O)CN1N=C(c2ccccc2)CCC1=O)c1ccccc1	72%
O=C(c1ccccc1Cl)n1cc(Cl)cn1	100%
Cn1nc(-c2ccc(N3CCCCC3)c(NC(=O)c3ccc(Cl)cc3)c2)c2ccccc2c1=O	80%
Cc1cccc(CCn2c(=O)c3ccccc3n(Cc3cccc(F)c3)c2=O)c1	82%
CNC(=O)c1c(NC(=O)c2ccc(S(=O)(=O)N3CCCCC3)cc2)sc2c1CCC2	-2% (active)
COc1ccc(-c2cc(C(F)(F)F)nc(SCC(=O)N3CCCCC3C)n2)cc1OC (centres undefined)	69%
COc1ccc(CNC(=O)C2CCCCN2S(=O)(=O)c2ccc(F)cc2)cc1 (centres undefined)	87%
O=C(NCc1ccccc1)C(=O)NCC(c1ccco1)S(=O)(=O)c1cccs1 (centres undefined)	70%
CCCN1CCN(c2cc3c(cc2F)c(=O)c(S(=O)(=O)c2ccc(CC)cc2)cn3CC)CC1	70%
Cc1ccc(S(=O)(=O)C(=O)Nc2cccc3nsnc23)cc1	93%
CCOC(=O)c1cnc2c(OC)cccc2c1Nc1cccc(O)c1	73%
CCn1cc(C(=O)NCCc2ccccc2)c(=O)c2cc(S(=O)(=O)N3CCOCC3)ccc21	85%
CC(NC(=O)C(=O)Nc1c2c(nn1-c1ccccc1)CSC2)c1ccccc1 (centres undefined)	55%
CCOc1ccc(NC(=O)CSc2nc(-c3cccs3)cc(C(F)(F)F)c2C#N)cc1	66%
COc1ccc(NC(=O)c2cc3c(=O)n(Cc4cccs4)ccc3nc2C)cc1	59%
Cc1ccc(C)c(OCc2nc3ccccc3n2C)c1	85%
CCC(Sc1nncn2c1cc1occc12)C(=O)Nc1ccc(C)c(Cl)c1 (centres undefined)	44%
O=C(c1ccco1)c1cn(CCOc2ccc(Cl)cc2)c2ccccc12	68%
CCOCCc1nn2c(=O)cc(COC(=O)C(CC)c3ccccc3)nc2s1 (centres undefined)	14% (active)
COc1ccc(-c2nc3ccccc3n2Cc2ccc(Cl)cc2)cc1	4% (active)
COc1ccc(C)cc1NC(=O)C(NS(=O)(=O)c1cccc2nsnc12)c1ccccc1 (centres undefined)	64%
